Data taken from PubChem BioAssay.
Active and inactive are the calls of the source. Unless noted, how the calls were made is not given here.

Assays:
[1] = A549 cell viability effects, profiling panel, calcein-AM fluorescence, 48 h, basal (AID 1162); settings: higher = more signal; further: test concentration not given here
[2] = adipocyte viability effects, profiling panel, cell-based, 3T3-L1 adipocytes, calcein-AM fluorescence, 48 h, basal (AID 1163); settings: 3T3-L1 adipocytes viability, higher = more signal; further: test concentration not given here
[3] = HepG2 cell viability effects, profiling panel, calcein-AM fluorescence, 48 h, basal (AID 1164); settings: higher = more signal; further: test concentration not given here
[4] = MM1S cell viability effects, profiling panel, calcein-AM fluorescence, 48 h, basal (AID 1165); settings: higher = more signal;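 further: viability of MM1S multiple myeloma cells under basal unstimulated conditions; test concentration not given here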
[5] = basal RPMI8226 viability, no added stimulus, profiling panel, cell-based, calcein-AM fluorescence, 48 h, PK04 Diversity Set (AID 1166); settings: RPMI8226 myeloma viability, higher = more signal;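 further: cells grown under basal conditions without added stimulus; test concentration not given here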
[6] = basal HepG2 mitochondrial membrane potential changes, profiling panel, cell-based, JC-1 fluorescence, 24 h, 100 nL compound (AID 1167); settings: higher = more signal; further: test concentration not given here
[7] = basal 3T3-L1 adipocyte mitochondrial potential changes, profiling panel, cell-based, JC-1 fluorescence, 3T3-L1 adipocytes, 24 h, 100 nL compound (AID 1168); settings: JC-1 mitochondrial fluorescence, higher = more signal, called active from +8 up or from −8 down; further: test concentration not given here
[8] = basal RPMI8226 mitochondrial membrane potential changes, profiling panel, cell-based, JC-1 fluorescence, 24 h, 100 nL compound (AID 1169); settings: RPMI8226 myeloma, JC-1 mitochondrial potential fluorescence, higher = more signal; further: test concentration not given here
[9] = basal MM1S mitochondrial membrane potential changes, profiling panel, cell-based, JC-1 fluorescence, 24 h, 100 nL compound (AID 1170); settings: higher = more signal; further: test concentration not given here
[10] = A549 lung cancer cell viability effects, profiling panel, resazurin fluorescence, 24 h, PK04 Diversity Set (AID 1171); settings: higher = more signal, called active from +8 up or from −8 down; further: test concentration not given here
[11] = HepG2 liver cancer cell viability effects, profiling panel, resazurin fluorescence, 24 h, PK04 Diversity Set (AID 1172); settings: higher = more signal; further: test concentration not given here
[12] = basal S. cerevisiae growth modulation, no modifier, primary screen, OD600, strain BY4716, 24 h, basal condition (AID 1173); settings: OD600, 24 h, higher = more signal, called active from +8 up or from −8 down
[13] = MM1S myeloma cell viability, profiling panel, resazurin fluorescence, basal, 24 h, PK04 Diversity Set (AID 1174); settings: higher = more signal, called active from +8 up or from −8 down;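 further: MM1S multiple myeloma cell line; test concentration not given here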
[14] = target: Dihydroorotate dehydrogenase (quinone), mitochondrial (Plasmodium falciparum (isolate 3D7)) (UniProt Q08210); test: PfDHODH enzyme inhibitors, primary screen, biochemical, C-terminal His tag, absorbance 600 nm (AID 1175); settings: DCIP absorbance 600 nm, higher = more signal, called active from +8 up or from −8 down;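 further: recombinant parasite enzyme with a five histidine tag at its C terminus; test concentration not given here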
[15] = P. aeruginosa biofilm formation inhibitors, primary screen, strain PAO1, LB-PBS medium, absorbance 600 nm (AID 1176); further: test concentration not given here; settings: P. aeruginosa PAO1 growth/biofilm, A600, 12 h; higher = more signal
[16] = S. cerevisiae RM11-1a growth modifiers, primary screen, strain RM11-1a, OD600, basal, 24 h (AID 1177); settings: OD600, 24 h, higher = more signal, called active from +8 up or from −8 down;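 further: cultures grown under basal conditions with no added stressor; test concentration not given here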
[17] = E. coli acrAB mutant growth effects, primary screen, E. coli filamentation inducers, strain DRC39, OD650, 24 h (AID 1178); settings: higher = more signal, called active from +8 up or from −8 down;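 further: growth measured as culture turbidity by optical density at 650 nm; test concentration not given here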
[18] = E. coli acrAB mutant growth effects, primary screen, E. coli filamentation inducers, strain DRC39, OD650, 48 h (AID 1179);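 further: screen aims at cell division blockers that make cells filament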; settings: E. coli DRC39 delta-acrAB growth, higher = more signal, called active from +8 up or from −8 down
[19] = RPMI8226 myeloma cell viability, profiling panel, resazurin fluorescence, basal, 24 h, PK04 Diversity Set (AID 1180); settings: higher = more signal;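 further: RPMI8826 multiple myeloma cell line at 5000 cells per well; test concentration not given here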
[20] = target: E3 ubiquitin-protein ligase XIAP (Homo sapiens) (UniProt P98170); test: XIAP binders, primary screen, biophysical, small-molecule microarray, fluorescence 635 nm (AID 1181); settings: small-molecule microarray binding, higher = more signal;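 further: score merges 667 nm emission and signal to noise over triplicate slides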
E3 ubiquitin-protein ligase XIAP (Homo sapiens), sequence (P98170 whole entry, looked up): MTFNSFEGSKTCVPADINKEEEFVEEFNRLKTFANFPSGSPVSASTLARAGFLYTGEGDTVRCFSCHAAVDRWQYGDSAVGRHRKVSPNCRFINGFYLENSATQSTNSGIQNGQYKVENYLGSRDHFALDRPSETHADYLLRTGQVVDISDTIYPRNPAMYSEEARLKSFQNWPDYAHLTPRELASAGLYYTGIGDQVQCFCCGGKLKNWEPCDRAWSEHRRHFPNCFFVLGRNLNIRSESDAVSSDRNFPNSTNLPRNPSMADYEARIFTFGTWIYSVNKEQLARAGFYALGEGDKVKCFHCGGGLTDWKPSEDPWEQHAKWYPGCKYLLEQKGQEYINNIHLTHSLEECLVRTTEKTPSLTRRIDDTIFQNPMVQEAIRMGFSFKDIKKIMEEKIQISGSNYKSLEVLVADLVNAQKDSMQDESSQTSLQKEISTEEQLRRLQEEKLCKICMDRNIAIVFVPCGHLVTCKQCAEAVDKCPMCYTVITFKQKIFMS

Dihydroorotate dehydrogenase (quinone), mitochondrial (Plasmodium falciparum (isolate 3D7)), sequence (Q08210 whole entry, looked up): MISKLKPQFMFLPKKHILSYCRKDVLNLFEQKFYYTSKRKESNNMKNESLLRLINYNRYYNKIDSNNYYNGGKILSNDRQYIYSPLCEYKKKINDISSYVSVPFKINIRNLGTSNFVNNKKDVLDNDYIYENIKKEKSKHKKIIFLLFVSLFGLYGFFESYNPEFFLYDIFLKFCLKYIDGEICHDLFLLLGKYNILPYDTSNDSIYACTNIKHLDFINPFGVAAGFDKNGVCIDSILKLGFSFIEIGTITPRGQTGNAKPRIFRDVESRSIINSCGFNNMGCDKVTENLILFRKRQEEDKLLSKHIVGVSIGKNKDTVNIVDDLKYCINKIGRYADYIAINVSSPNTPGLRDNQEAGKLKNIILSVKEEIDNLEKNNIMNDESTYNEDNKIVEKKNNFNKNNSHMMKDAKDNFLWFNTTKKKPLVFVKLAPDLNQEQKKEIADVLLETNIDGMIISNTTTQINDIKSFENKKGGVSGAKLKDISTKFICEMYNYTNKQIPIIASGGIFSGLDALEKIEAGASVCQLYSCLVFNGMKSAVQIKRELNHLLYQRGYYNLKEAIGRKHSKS

Row | SMILES | z-score [1] | z-score [2] | z-score [3] | z-score [4] | z-score [5] | z-score [6] | z-score [7] | z-score [8] | z-score [9] | z-score [10] | z-score [11] | z-score [12] | z-score [13] | composite z-score [14] | z-score [15] | z-score [16] | z-score [17] | z-score [18] | z-score [19] | composite z-score [20]
1 | Cc1ccc(S[C@]2(C(=O)NCC(C)C)CC(=O)N(Cc3ccccc3)[C@@H]2c2ccc(CO)cc2I)cc1 | 0.715 | 0.752 | 0.38 | -2.1 | -2.73 | -0.329 | -1.23 (inactive) | -0.813 | -0.528 | 0.999 (inactive) | -0.629 | -1.51 (inactive) | -1.73 (inactive) | 0.47 (inactive) | 0.282 (inactive) | 0.341 (inactive) | -0.0655 (inactive) | -0.553 (inactive) | -1.89 | 0.0583
2 | CC(C)NC(=O)[C@@H]1c2ccccc2C(=O)N(Cc2ccccc2Cl)[C@H]1c1ccc(CO)cc1 | 1.97 | 0.84 | 1.23 | 0.0027 | 0.665 | 2.42 | -0.466 (inactive) | -0.195 | -0.615 | 1.46 (inactive) | 1.6 | -0.197 (inactive) | -0.27 (inactive) | 0.233 (inactive) | 0.183 (inactive) | 0.358 (inactive) | 0.696 (inactive) | 0.661 (inactive) | 0.131 | 0.103
3 | Cc1ccc([C@H]2C(C(=O)O)=C[C@@H](C)N2S(=O)(=O)c2ccc(C)cc2)cc1 | -0.464 | 0.644 | -0.173 | -1.35 | -0.808 | -1.15 | -0.642 (inactive) | -0.187 | 0.249 | -0.16 (inactive) | -0.534 | -0.704 (inactive) | -0.612 (inactive) | -0.377 (inactive) | -0.0322 (inactive) | -0.211 (inactive) | -0.654 (inactive) | -0.444 (inactive) | -1.52 | 0.254
4 | CC(C)C[C@@H]1NC(=O)[C@@H]2C[C@H](C(=O)NCCCCCC[N+](C)(C)C)[C@H](c3ccc(O)cc3)N2C1=O | -0.633 | -0.77 | 0.145 | 0.305 | 0.996 | -0.595 | 0.566 (inactive) | -0.815 | -0.39 | 0.0131 (inactive) | -0.219 | 0.54 (inactive) | 0.181 (inactive) | 0.191 (inactive) | -0.282 (inactive) | 1.11 (inactive) | 0.487 (inactive) | 0.62 (inactive) | 0.0176 | -0.0056
5 | CCCCCN1CC=CC23O[C@@H]4C=CCOC(=O)[C@@H]4[C@H]2C(=O)N(CCCO)[C@@H]3C1=O (stereo not given in full) | -0.279 | 2.21 | -0.721 | 0.364 | -0.0478 | -1.29 | -0.883 (inactive) | -0.022 | 0.208 | -0.15 (inactive) | 0.22 | -0.988 (inactive) | 0.806 (inactive) | -1.67 (inactive) | 0.0837 (inactive) | -0.0379 (inactive) | -0.625 (inactive) | 0.244 (inactive) | 0.217 | -0.0988
6 | CC(=O)NCCCC[C@@H]1NC(=O)[C@@H]2C[C@H](C(=O)NCCCCCCNC(=O)CS)[C@H](c3ccc(O)cc3)N2C1=O | -0.503 | -0.683 | 0.366 | 0.0337 | -0.66 | -0.638 | -0.744 (inactive) | -0.0931 | -0.795 | -0.363 (inactive) | 0.107 | -0.688 (inactive) | -0.568 (inactive) | -0.344 (inactive) | -0.434 (inactive) | 0.208 (inactive) | -0.356 (inactive) | -0.214 (inactive) | -0.763 | -0.0773
7 | COCC1=C2[C@@H](CCc3ccccc3)OB(O)C[C@@H]2[C@@H]2C(=O)N(Cc3ccccc3)C(=O)[C@@H]2C1 | 0.0476 | 0.873 | 0.128 | -1.51 | -0.138 | -1.59 | -0.897 (inactive) | -0.812 | 0.24 | 0.21 (inactive) | 0.0373 | -1.69 (inactive) | -0.278 (inactive) | -0.345 (inactive) | -0.177 (inactive) | -1.06 (inactive) | -0.0682 (inactive) | -0.0309 (inactive) | -0.039 | -0.231
8 | COCCOC(=O)N1C(=O)[C@@]2(c3cc(C#CC4=CCCCC4)ccc31)[C@H](C(=O)NC[C@H](O)c1ccccc1)[C@H]1C(=O)O[C@H](c3ccccc3)[C@H](c3ccccc3)N1[C@@H]2c1ccc(O)cc1 | -0.144 | 1.3 | -0.34 | -2.81 | -3.45 | -2.71 | 1.35 (inactive) | -0.657 | 0.0116 | -1.09 (inactive) | -0.789 | -0.571 (inactive) | -0.925 (inactive) | 0.409 (inactive) | 1.01 (inactive) | 1.55 (inactive) | -0.237 (inactive) | 0.174 (inactive) | -1.73 | -0.02
9 | CCCCCCCCCCC(O)C1C=CC2C(=O)N(Cc3ccccc3)C(=O)C2N1n1cnnc1 (stereo not given) | -0.509 | 0.381 | -0.324 | -0.514 | -0.921 | 0.015 | -1.51 (inactive) | -0.0408 | -0.979 | -0.929 (inactive) | -1.17 | -0.472 (inactive) | -1.39 (inactive) | -1.2 (inactive) | -0.541 (inactive) | -0.623 (inactive) | -0.845 (inactive) | -0.592 (inactive) | -1.15 | -0.0085
